The whole screen tested about 2,400 compounds, of which about 95 (4%) were called active. Not shown: some 3% with an inconclusive outcome. Not all results are given here. Potency and affinity values are given separately. Values without a mark were called inactive.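 Rule for the calls: active = compounds lowering signal whose fitted AC50 is at most ten times the top tested dose; inconclusive = flat fit with moderate inhibition, or poor curve fit; inactive = the rest.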
Experiment: GFP reporter loss versus dox-driven RFP – NIH3T3 R4 cells, cherry-pick, set 3, dose response (AID 493083);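 note: 0% = neutral control wells and -100% = didemnin B positive control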
Conditions: NIH3T3 R4 HSF-1 GFP reporter, heat shock, 48 h; series mostly up to 19.5 µM; activity change, negative = inhibition: at the top concentration
With COc1c([N+](=O)[O-])c(=O)oc2ccccc12 the “activity change, negative = inhibition” value was -1.45%.
For C/C(=N\NC(=O)c1nnn(-c2nonc2N)c1C(C)C)c1ccncc1, the “activity change, negative = inhibition” value was -3.27%.
In the case of COc1ccc(/C=N/NC(=O)Nc2cccc3nsnc23)cc1OC, the “activity change, negative = inhibition” value is reported as 12.9%.
With COc1ccc(CNC(C)CCc2ccccc2)cc1 (stereo unspecified) the “activity change, negative = inhibition” value was -3.43%.
For CCOc1ccc(NC(=O)CN(C)C(=O)c2ccc(N3CCCC3)c([N+](=O)[O-])c2)cc1OCC, the “activity change, negative = inhibition” value was 4.14%.
With COc1cccc(N2CCN(C(=S)Nc3cc(C)cc(C)c3)CC2)c1 the “activity change, negative = inhibition” value was -4.49%.
For CC(CCCC(C)(C)O)NC(=O)c1ccc2oc(CCc3ccccc3)nc2c1 (stereo unspecified), the “activity change, negative = inhibition” value was 1.71%.
With COc1ccc(NC(=O)CCc2nnc3ccc(N4CCC(C)CC4)nn23)cc1OC the “activity change, negative = inhibition” value was -0.697%.
In the case of O=C(O)c1cccc(NC(=S)N/N=C/c2cccnc2)c1, the “activity change, negative = inhibition” value is reported as -3.91%.
For CCc1cccc2c(C(=O)COC(=O)c3ccc([N+](=O)[O-])s3)c[nH]c12, the “activity change, negative = inhibition” value was 4.77%.
In the case of CNC(=S)N/N=C/c1ccc(-c2cccc(C(=O)O)c2)o1, the “activity change, negative = inhibition” value is reported as -2.88%.
In the case of CCOc1ccc(NC(=O)CCCNC(=O)Cn2cnc3sc(C)c(C)c3c2=O)cc1, the “activity change, negative = inhibition” value is reported as -1.07%.
With CCC(=O)n1nc(-c2cccnc2)nc1NCc1cccs1 the “activity change, negative = inhibition” value was -3.19%.
For COc1ccc(N=Cc2c(O)ccc3ccccc23)cc1, the “activity change, negative = inhibition” value was 69.2%.
With O=C1CCCN1CCC1CCN(C(=O)Nc2ccccc2)CC1 the “activity change, negative = inhibition” value was -0.501%.
In the case of CC(C)CCNC(=O)c1ccc2c(SCC(=O)O)c3c(nc2c1)CCC3, the “activity change, negative = inhibition” value is reported as -3.07%.
With COc1ccc(OC)c(NC(=O)C2CCCN(S(=O)(=O)c3c(C)nn(C)c3C)C2)c1 (stereo unspecified) the “activity change, negative = inhibition” value was -0.401%.
In the case of O=C(NCc1ccncc1)C(=O)Nc1nc(C23CC4CC(CC(C4)C2)C3)cs1, the “activity change, negative = inhibition” value is reported as 33.4%.
For Cc1cccc(C)c1NC(=O)c1cccnc1, the “activity change, negative = inhibition” value was -2.88%.
With COc1ccc(C)c2sc(NC(=O)C3=COCCO3)nc12 the “activity change, negative = inhibition” value was -4.67%.
With Cc1ccc(N2C(=O)N(CC(=O)NC(N)=O)C(=O)C2C)cc1 (stereo unspecified) the “activity change, negative = inhibition” value was -1.14%.
In the case of COc1cccc(Nc2ccc(C(=O)O)cc2N)c1, the “activity change, negative = inhibition” value is reported as -0.631%.
For Cn1c(=O)c2c(ncn2CC(=O)Nc2cccc(S(=O)(=O)Nc3ccccc3F)c2)n(C)c1=O, the “activity change, negative = inhibition” value was 8.04%.
With C/C(=N\NC(=O)c1c(C)nc2ccccn12)c1ccc(C(C)(C)C)cc1 the “activity change, negative = inhibition” value was 8.05%.
For CCOC(=O)c1c(N2CCCCC2)c2ccccc2[nH]c1=O, the “activity change, negative = inhibition” value was 2.34%.
In the case of CCOC(=O)c1c(C)[nH]c(C)c1S(=O)(=O)NCCc1cccs1, the “activity change, negative = inhibition” value is reported as 3.28%.
With CC(C)(C)c1ccc(/C=N/N2C(=O)CSC2=S)cc1 the “activity change, negative = inhibition” value was -1.35%.
For NNC(=S)Nc1ccccc1Cl, the “activity change, negative = inhibition” value was -2.15%.
For O=C(NCCN1CCCCC1)Nc1ccccc1Cl, the “activity change, negative = inhibition” value was -12.4%.
With CC(C)C(=O)Nc1cccc(-c2nc3ncccc3o2)c1 the “activity change, negative = inhibition” value was -3.12%.
In the case of CC(=O)Nc1nn(C)c2nc(C)cc(C)c12, the “activity change, negative = inhibition” value is reported as -7.96%.
In the case of Cc1cc(C)c(NC(=O)Nc2ccc3c(c2)OCO3)c(C)c1, the “activity change, negative = inhibition” value is reported as 10.5%.
For O=C(/C(=C(\[O-])c1ccccc1)[n+]1ccc2ccccc2c1)c1ccc([N+](=O)[O-])cc1, the “activity change, negative = inhibition” value was -3.91%.
In the case of CCOC(=O)Cc1cnc(NC(=O)c2ccccc2)s1, the “activity change, negative = inhibition” value is reported as 14.6%.
For CCOC(=O)c1sc(NC(=O)Nc2ccccc2F)nc1C, the “activity change, negative = inhibition” value was 2.48%.
In the case of N#Cc1cccc(C#N)c1Oc1ccc(S(=O)(=O)Nc2ccc(Cl)cc2)cc1, the “activity change, negative = inhibition” value is reported as 27.6%.
For CCOC(=O)CCCNS(=O)(=O)c1c(C)ccc2nsnc12, the “activity change, negative = inhibition” value was -5.83%.
For COc1ccc(/C=C/C(=O)NC(=S)NCCc2ccc(OC)c(OC)c2)cc1, the “activity change, negative = inhibition” value was 0.071%.
With COc1ccc(-n2c(C)c(C(C)=O)c(C(C)=O)c2C)cc1 the “activity change, negative = inhibition” value was -9.69%.
In the case of O=C(O)C1CCC(=O)N(C2CCCCC2)C1c1ccccc1Cl (stereo unspecified), the “activity change, negative = inhibition” value is reported as -8.3%.
With O=C(CC1C(=O)NCCN1Cc1ccccc1F)NC1CCCCCC1 (stereo unspecified) the “activity change, negative = inhibition” value was -11.2%.
For Cc1nn(-c2ccccc2Cl)c(Cl)c1/C=N/Nc1nc2ccccc2s1, the “activity change, negative = inhibition” value was 8.96%.
With COc1ccccc1-c1nnc(SC2CCc3ccccc3NC2=O)s1 (stereo unspecified) the “activity change, negative = inhibition” value was 16.7%.
With N#CCCn1nnc(-c2ccccc2F)n1 the “activity change, negative = inhibition” value was -4.93%.
In the case of Cc1ccccc1OCC(=O)Nc1ccc2c(c1)C(=O)N(CCC(=O)O)C2=O, the “activity change, negative = inhibition” value is reported as -0.08%.
For O=[N+]([O-])c1ccc(Nc2ccc(F)cc2)cc1, the “activity change, negative = inhibition” value was 0.888%.
With COc1nnc(-c2ccc(C(=O)N3C[C@@H]4C[C@H](C3)c3cccc(=O)n3C4)cc2)c2ccccc12 the “activity change, negative = inhibition” value was -9.99%.
For O=C(N1CCCCC1)N1CCN(S(=O)(=O)c2ccccc2)CC1, the “activity change, negative = inhibition” value was 5.28%.
In the case of COc1ccc(S(=O)(=O)N2CCCC2)cc1C(C)C, the “activity change, negative = inhibition” value is reported as 3.89%.
With CCN(C1CCS(=O)(=O)C1)S(=O)(=O)c1cccs1 (stereo unspecified) the “activity change, negative = inhibition” value was -2.59%.
With Cc1c(Cl)cccc1NC(=O)CS(=O)(=O)c1ccccc1 the “activity change, negative = inhibition” value was -2.14%.
In the case of Cc1ccnc(NC(=O)CS(=O)(=O)c2ccccc2)c1, the “activity change, negative = inhibition” value is reported as 0.818%.
With Cc1ccccc1OCCC(=O)OCC(=O)N1c2ccccc2NC(=O)C1(C)C the “activity change, negative = inhibition” value was -1.03%.
In the case of Cc1c(-c2nc(-c3ccc(C(C)(C)C)cc3)no2)n(C)oc1=O, the “activity change, negative = inhibition” value is reported as 1.67%.
In the case of O=C(NCc1ccncc1)c1ccc(Cl)c(S(=O)(=O)N2CCOCC2)c1, the “activity change, negative = inhibition” value is reported as 16.6%.
With CCOC(=O)c1cnc2ccc(C(=O)OC)cc2c1NCCCN1CCOCC1 the “activity change, negative = inhibition” value was -0.453%.

Source: PubChem BioAssay AID493083 (Broad Institute, 2011)
